HCV inhibitor: inhibitors of hepatitis C virus infection; 340,000 compounds, 3.4% hits; Huh7.5.1 HCVcc-Cre infection, luciferase reporter, 44 h; Potency, µM (highest dose often 41.8 µM), most hits filed as inhibitors
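Infectious HCVcc-Cre (~0.5 moi) was added to cells just after compound, with cells seeded 4 h earlier at 1,000 per well. Luciferase activity after 44 h culture reported infection; substrate was incubated 15 min at room temperature before reading.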
Pf growth 96h: P. falciparum growth inhibition at 96 hours; P. falciparum luciferase reporter growth, 96 h; Potency, µM (titrated, usually from 28.7 µM), usual class: inhibitors; 320,000 compounds, 6.9% hits
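Readout is luminescence from an integrated firefly luciferase in P. falciparum. Red cells, 2% hematocrit and 0.05% parasitemia final, were cultured with compound through two parasite generations (96 hours) at 37 C, 5% CO2.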
Shiga inhibitor: inhibitors of Shiga toxin in Vero cells; Vero cells, Shiga toxin protein synthesis inhibition reporter; inhibition, % at 38.7 µM; 290,000 compounds, 9.2% hits; AID 2315; in the data active means inhibition mostly above about 28%, no sharp cut-off; inactive means mostly below about 43%
Pf growth 48h: P. falciparum growth inhibition at 48 hours (one generation) | P. falciparum luciferase growth in erythrocytes, 48 h | 310,000 compounds, 5.9% hits | Potency, µM (doses to about 28.7 µM), actives largely listed as inhibitors
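Luciferase-expressing P. falciparum in infected erythrocytes (2% hematocrit, 0.1% parasitemia final) in RPMI 1640/0.5% Albumax were exposed to compound for 48 hours at 37 C, 5% CO2; growth read as luminescence.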
AMA1-RON2 inh: inhibitors of Plasmodium falciparum AMA1-RON2 interaction; AlphaScreen AMA1-biotinylated RON2 peptide binding; Potency, µM (titrated, usually from 58.2 µM), usual class: inhibitors; 360,000 compounds, 0.2% hits; AID 720542; further: nearly all actives have a fitted effect of over 45% in size
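AMA1 (3D7) with his tag at 25 nM final met compounds first, then biotinylated RON2 peptide at 25 nM; detection used donor plus acceptor beads, 10 µg/mL apiece, read by AlphaScreen after 30 min at room temperature.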
CHX counter: affects cycloheximide protein synthesis inhibition readout, counter-screen; cell reporter, cycloheximide protein synthesis inhibition counterscreen; max response, %; 300,000 compounds, 12% hits; AID 2314; in the data active means max response mostly above about 13%, no sharp cut-off; inactive means mostly below about 14%; further: read at 38.3 µM for the half of the compounds with a filed dose
Large screens that a line does not name were inactive. Most compounds without a hit are left out; they make up all but 21% or so of the library. Unless noted, the call rests on the fitted dose curve; in most records, active means well fitted curve in the direction sought with a large enough effect; inconclusive means small, poorly fitted or top-dose-only effect, or another doubt; inactive means no such curve, though single readings can be large; an effect the other way counts as inactive or inconclusive.

Cc1ccc(S(=O)(=O)C[C@@H]2OC[C@H](C(C)C)N2S(=O)(=O)c2ccc(C)cc2)cc1	none (no result: HCV inhibitor, Pf growth 96h, Shiga inhibitor, Pf growth 48h, CHX counter)
N=c1c2c(n(Cc3ccc(Br)cc3)c3c1CCC3)CCCC2	HCV inhibitor inconclusive, Pf growth 96h 0.0329µM, Pf growth 48h 0.0928µM
CCCN(C(=O)Cc1ccc(S(=O)(=O)N2CCOCC2)s1)c1c(N)n(Cc2ccccc2)c(=O)[nH]c1=O	none (no result: Pf growth 96h, Shiga inhibitor, Pf growth 48h, CHX counter)
CCOC(=O)C(=O)N(C)c1c(CC)nc2c(OCc3ccc(OC)cc3)cccn12	none (no result: HCV inhibitor, Pf growth 96h, Shiga inhibitor, Pf growth 48h, CHX counter)
CC(C)(C)NC(=O)c1cccc(NC(=O)c2ccc(NC(=O)c3ccco3)cc2)c1	HCV inhibitor 2.5µM
O=C(Nc1cccc(-c2nn[nH]n2)c1)c1csc2c1CCCC2	Pf growth 96h inconclusive
CN1c2ccccc2C(C)(C)C12CC(c1ccc(S(=O)(=O)N3CCCCC3)cc1)=NO2 (centres undefined)	none
O=CN1Cc2[nH]c3ccccc3c2N(c2ccc(Cl)cc2)C1=O	Pf growth 96h 9.28µM (no result: Pf growth 48h)
Cc1onc(C(=O)N2CCN(Cc3ccccc3)CC2)c1[N+](=O)[O-]	Pf growth 96h 14.7µM
CCC(=O)Nc1cccc(NC(=O)c2cc3ccccc3o2)c1	Shiga inhibitor 100, CHX counter 45
CCOC(=O)c1ccc(N[C@@H]2CCN3C(=O)c4ccccc4[C@@H]3C[C@H]2O)cc1	none (no result: Pf growth 96h, Shiga inhibitor, Pf growth 48h, CHX counter)
CCc1nc(NCCCn2ccnc2)c2oc3ccccc3c2n1	Pf growth 96h 13.1µM, Pf growth 48h inconclusive
Cc1cc(C(=O)Nc2ccc(Nc3ccccc3)cc2)ccc1[N+](=O)[O-]	HCV inhibitor 11.2µM, Pf growth 96h 11.7µM, AMA1-RON2 inh inconclusive, CHX counter 19.8 (no result: Shiga inhibitor)
Cc1ccc2c(c1)C(=O)CCCCC(=O)N2	Pf growth 96h inconclusive, Pf growth 48h inconclusive
Cc1cccc(Nc2nc(-c3cccs3)cs2)n1	HCV inhibitor inconclusive, Shiga inhibitor 68, CHX counter 46
COc1ccc(Cc2nc(-c3ccc(Br)o3)no2)cc1OC	HCV inhibitor inconclusive, Pf growth 96h inconclusive, CHX counter 18 (no result: Pf growth 48h)
C=C(C)c1cccc(C(C)(C)NC(=O)NCC2CCCO2)c1 (centres undefined)	Pf growth 48h 7.38µM
COC(=O)c1ccc(NC(=O)C(=O)N2CCN(C(=S)Nc3cccc(C)c3C)CC2)cc1	Pf growth 96h 0.465µM
c1ccc2c(c1)CC1(CCCCC1)n1nnnc1-2	AMA1-RON2 inh inconclusive
COc1cc(C(=O)Oc2cccc(/C=N/NC(=O)c3cc(C)[nH]n3)c2)cc(OC)c1OC	HCV inhibitor inconclusive, Pf growth 96h inconclusive
Cc1ccccc1OCC(=O)NCC(=O)N/N=C/c1ccc(Br)o1	none
O=C1N/C(=N\N=C\c2cccnc2)SC1Cc1ccc(SC(F)F)cc1 (centres undefined)	HCV inhibitor inconclusive, Pf growth 48h 3.3µM (no result: Pf growth 96h)
COCCC(=O)N1CCC(Oc2ccc(C(=O)N3CCCCC3CCO)cc2)CC1 (centres undefined)	Pf growth 96h 4.7µM
COc1ccc(N2CCN(C3CCCN(Cc4cccc(C(C)=O)c4)C3)CC2)cc1 (centres undefined)	Pf growth 96h inconclusive, Pf growth 48h inconclusive
Cc1ccc(-c2nnc(SCC(=O)NCC3CCCO3)nc2-c2ccc(C)cc2)cc1 (centres undefined)	Pf growth 96h inconclusive, Pf growth 48h 15µM (no result: Shiga inhibitor, CHX counter)
CC1(C(=O)NCc2ccccc2)CN(S(C)(=O)=O)CC(=O)N1CCCn1ccnc1 (centres undefined)	none (no result: HCV inhibitor, Pf growth 96h, Shiga inhibitor, Pf growth 48h, CHX counter)
CC(C)C(NC(=O)c1ccc(S(=O)(=O)N2CCOCC2)cc1)c1nc2ccccc2[nH]1 (centres undefined)	Pf growth 96h 13.1µM
O=C(/C=C/C(=O)N1CCc2ccccc2C1)N1CCc2ccccc2C1	Pf growth 96h inconclusive
CCOc1ccccc1/C=C(/NC(=O)c1ccccc1)C(=O)NCC(=O)O	HCV inhibitor inconclusive
CCN(CC)S(=O)(=O)c1cc(NC(=O)CCNC(=O)c2ccco2)ccc1C	Pf growth 96h 6.6µM, Pf growth 48h 9.3µM
COc1ccc(NC(=O)c2ccccc2)cc1NS(=O)(=O)c1ccc(F)cc1	none

Bioassay records from PubChem.
